# TRHR enhancer-1: TRH receptor (human) allosteric enhancement; P34981; TRHR cells, fluo-8 calcium fluorescence, EC20 TRH enhancement; enhancement, % at 2 µM; 0.66% of 360,000 active; AID 493056; in the data active = enhancement above about 30%; note: 0% is about no effect
# Target sequence (P34981 whole entry, looked up): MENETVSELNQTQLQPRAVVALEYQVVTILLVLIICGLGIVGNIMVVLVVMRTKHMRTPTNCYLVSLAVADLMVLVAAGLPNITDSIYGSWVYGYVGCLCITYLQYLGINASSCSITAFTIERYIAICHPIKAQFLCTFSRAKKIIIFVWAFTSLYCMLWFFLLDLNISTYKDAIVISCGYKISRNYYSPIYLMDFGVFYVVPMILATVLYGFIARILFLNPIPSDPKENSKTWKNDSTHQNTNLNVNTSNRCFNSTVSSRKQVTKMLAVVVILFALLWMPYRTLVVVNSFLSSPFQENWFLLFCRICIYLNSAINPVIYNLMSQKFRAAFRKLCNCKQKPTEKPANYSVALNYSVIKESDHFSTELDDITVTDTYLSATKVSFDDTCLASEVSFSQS
#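 Enhancer read-out: after compound pinning and an initial kinetic agonist-mode read, an EC20 of TRH (10 nM final) was injected and fluo-8 calcium signal (Ex 480/Em 530) followed at 1 s/cycle for 100 cycles in TRHR-expressing cells.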
# TRHR agonist-1: agonists of human TRH receptor | 0.18% of 360,000 active | P34981 | activation, % at 2 µM | TRHR cells, calcium flux fluo-8, FDSS agonist mode; note: 0% is about no effect
#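 Steps: seed TRHR cells overnight; add fluo-8 no-wash Ca dye, RT 30 min–1.5 h; record 10 s baseline; pin-transfer compounds; monitor fluorescence 1 cycle/s for the agonist window. Calcium increases flag candidate agonists.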
# D1 agonist: agonists of human D1 dopamine receptor; P21728; HEK293 T-REx D1 cells, calcium flux, agonist mode; activation, % at 2 µM; 1% of 360,000 active; AID 504660; note: 0% is about no effect
#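 Inducible HEK293 T-REx D1 cells, force-coupled to calcium signalling, were plated at 4000 cells/well with tetracycline and held overnight at 30 C. After no-wash calcium dye loading, compound-evoked calcium rise over 180 s flagged agonists.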
# D1 PAM: human D1 dopamine receptor positive modulation. P21728. HEK293 TREx D1 cells, calcium flux, dopamine EC20 potentiation. potentiation, % at 10 µM. 0.036% of 360,000 active. AID 504651; in the data active = potentiation above about 30%; note: 0% is about no effect
# D1 antagonist: blocks dopamine activation of the human D1 receptor; P21728; HEK293 TREx D1 cells, calcium flux, dopamine EC80; hits give low values; activity change, negative = inhibition, % at 10 µM; 3.2% of 360,000 active; AID 504652; in the data active = activity change below about -30%; note: % is set by controls: 0 for no effect and ±100 for the full control effect
#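 Tetracycline-induced HEK293 T-REx cells with force-coupled D1 receptor were loaded with a no-wash calcium dye. Compound was added after a 10 s baseline and read kinetically for 180 s; EC80 dopamine was then added and calcium flux followed another 180 s.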
# TRHR enhancer-2: confirmation of human TRH receptor allosteric enhancers; 970 tested, under 10 active; TRH receptor cell assay, enhancer confirmation qHTS; shares compounds with TRHR enhancer-1; activity change, negative = inhibition, % at 46.1 µM; active = well fitted curve in the direction sought with a large enough effect; inconclusive = small, poorly fitted or top-dose-only effect, or another doubt; inactive = no such curve, though single readings can be large; an effect the other way counts as inactive or inconclusive;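 note: compound effect scored on response to added TRH at EC20 of 10 nM; 0% is about no effect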
# TRHR agonist-2: human TRH receptor agonism confirmation | AID 493078 | 8% of 970 active | shares compounds with TRHR enhancer-1 | Potency, µM (titrated, usually from 46.1 µM), for inactives: at the top dose activation, usual class: activators | TRHR-expressing cells, agonist activation read-out; active = well fitted curve in the direction sought with a large enough effect; inconclusive = small, poorly fitted or top-dose-only effect, or another doubt; inactive = no such curve, though single readings can be large; an effect the other way counts as inactive or inconclusive; note: potency is the fitted concentration of half-maximal effect; 0% is about no effect; nearly all actives have a fitted effect of over 75% in size
# * = called active by the depositor; ? = inconclusive; . = no result given. Rows were chosen to be rich in hits. Some 4.7% of all compounds tested hit in one or more screens of this group. Cut-off read from the data, not from the text of the source, unless noted: active = activation above about 30%; inactive = the rest.
SMILES,TRHR enhancer-1,TRHR agonist-1,D1 agonist,D1 PAM,D1 antagonist,TRHR enhancer-2,TRHR agonist-2
CCc1ccc(NC(=O)N(Cc2cccnc2)Cc2ccco2)cc1,43*,-1,-2,-2,.,?,16µM*
O=C(NCc1cccc(CNC(=O)C(=O)NCC2CCCO2)c1)C(=O)NCC1CCCO1 (stereo not given),42*,1,1,-4,-5,1,-1%
O=c1cc2oc3cc(O)c(O)cc3c(-c3ccccc3O)c-2cc1O,4,47*,46*,1,-14,5,10µM*
CC(=O)NS(=O)(=O)c1ccc(NC(=O)c2ccc(Cl)cc2[N+](=O)[O-])cc1,50*,0,2,-1,-7,-6,5%
CCC(C(=O)Nc1ccc(F)cc1F)n1nc(-c2ccccc2)c2c(c1=O)CCCC2 (stereo not given),-6,-1,3,-1,13,.,.
CC(=O)N1CCc2c(sc3c2c(=O)n(Cc2ccccc2)c(=O)n3Cc2ccccc2Cl)C1,5,0,2,2,10,.,.
COc1ccc(Cc2nc3ccc(C(=O)N(C)CCn4ccnc4)cc3o2)cc1OC,41*,-3,8,-3,3,0,-1%
CC(C)(C)c1ccc(OCCOCCn2c(-c3ccc(Cl)cc3)nc3ccccc3c2=O)cc1,10,-1,0,0,-20,.,.
CCOC(=O)c1c(NC(=O)COC)sc(C(C)=O)c1C,0,33*,2,-3,1,13,-1%
CSc1nnc(N2C(=O)C(O)=C(C(=O)c3ccco3)C2c2ccccc2)s1 (stereo not given),2,30,100*,3,19,7,6%
Cc1ccccc1C(=O)Nc1ccc(C(=O)OCc2cc(=O)n3c4c(sc3n2)CCCC4)cc1,-2,1,0,-1,6,.,.
S=C(Nc1cccc(Cl)c1)NC1CC2CCCC(C1)N2C1CCCC1 (stereo not given),-1,2,10,-11,-10,.,.
COc1ccc(CCNC(=S)Nc2cccc(C)c2)cc1,-6,-1,-1,-6,1,.,.
COc1cccc(Cn2c(=O)n(CC3CCC(C(=O)NC(C)C)CC3)c(=O)c3sccc32)c1 (stereo not given),-1,0,0,-5,-2,.,.
O=S(=O)(NCC(c1ccco1)S(=O)(=O)c1ccccc1)c1cc(F)ccc1F (stereo not given),3,0,-2,5,.,.,.
Cc1ccc(-n2c3nc(=O)[nH]c(=O)c-3cc3c(C)nn(-c4ccccc4)c32)cc1Cl,-9,1,4,-2,-9,.,.
CCOc1ccccc1NC(=O)NC1CC2CCCC(C1)N2Cc1nnnn1CCc1ccccc1 (stereo not given),-1,61*,3,7,10,-7,2%
CCC(=O)c1ccc(OCC(O)CNCc2ccc(F)cc2)cc1 (stereo not given),2,1,10,-1,-5,.,.
CC(=O)c1ccc(N2CCN(C(=O)c3cccs3)CC2)c(F)c1,-1,27,6,-5,19,-2,-1%
Cc1ccc(-c2noc(C3CCCN(C(=O)c4c(F)cccc4F)C3)n2)cc1 (stereo not given),-5,-1,3,-3,-10,.,.
COc1cc(NC(=S)NCCc2c[nH]c3ccccc23)c(OC)cc1Cl,49*,0,4,-1,-7,-7,2%
CC1Cc2cc(/C(O)=C3/C(=O)C(=O)N(CCN4CCOCC4)C3c3ccc(N(C)C)cc3)ccc2O1 (stereo not given),42*,0,6,-5,-4,-3,2%
O=C(OCn1nnc2ccccc2c1=O)c1ccc(O)cc1,2,0,3,-3,-8,.,.
Cc1ccsc1CCNC(=O)C1CCC(=O)N(CCc2cccc(F)c2)C1 (stereo not given),2,0,3,-3,-37*,.,.
CC(NC(=S)NC(=O)c1ccccc1Br)c1ccccc1 (stereo not given),47*,0,2,-4,21,-4,-1%
SMILES,TRHR enhancer-1,TRHR agonist-1,D1 agonist,D1 PAM,D1 antagonist,TRHR enhancer-2,TRHR agonist-2
O=C(Nc1ccc(Cl)cc1Cl)c1ccc2c(=O)n3c(nc2c1)CCC3,-5,26,2,-7,1,2,?
Cc1cc(C(=O)Nc2ccc(C(C)C)cc2)c2c(C)nn(-c3ccccc3)c2n1,0,-1,5,2,0,.,.
COc1ccc(-n2cc(C(=O)N(CCN(C)C)Cc3ccccc3)c3ccccc3c2=O)cc1,74*,2,5,-1,-3,-3,1%
CCC(Sc1nnc2c(n1)[nH]c1ccccc12)C(=O)Nc1nnc(C(C)C)s1 (stereo not given),-9,0,1,-1,-5,.,.
O=S(=O)(NCc1ccccc1)NCc1ccc(Cl)cc1Cl,-1,-1,1,-4,-15,.,.
NS(=O)(=O)c1ccc(NC(=O)/C=C/c2cccc(Cl)c2)cc1,15,0,1,-2,-9,.,.
CSCCC(NC(=O)c1ccc(Cl)c([N+](=O)[O-])c1)C(=O)N1CCN(C/C=C/c2ccccc2)CC1 (stereo not given),66*,0,0,-4,4,-2,1%
Clc1ccc2c(N3CCOCC3)ccnc2c1,-1,1,3,-2,-3,.,.
C=CCn1cc(C(=O)N2CCN(C)CC2)c(=O)c2cc(S(=O)(=O)N(CC)CC)ccc21,53*,1,3,-6,-14,-4,-1%
CC(C)C(=O)N(Cc1ccccc1)c1ccccn1,3,-4,6,3,-6,.,.
CC(C)c1ccc(OCC(O)CNC(C)c2ccccc2)cc1 (stereo not given),1,5,15,11,2,.,.
CCC(Cn1nnc2ccccc2c1=O)NC(=O)Nc1cc(C)cc(C)c1 (stereo not given),-9,-1,2,2,7,.,.
COc1ccc(-n2c(=O)c3ccc(C(=O)NCc4ccc(C)cc4)cc3n(Cc3ccc(C)cc3)c2=O)cc1,-5,0,4,-1,12,.,.
S=C(Nc1ccc(Cl)cc1)N1CCN(C2CCCCC2)CC1,53*,0,7,-2,8,4,8%
COc1ccccc1CN(C)C(=O)CN1CCN(S(=O)(=O)c2ccc3c(c2)OCCCO3)CC1,55*,-1,0,-2,4,-6,0%
O=C(O)c1ccccc1Sc1ncnc2sc3c(c12)CCC3,43*,0,2,-2,18,-4,0%
COc1cccc(C2=NC(C)(C)NC(c3ccccc3O)C2)c1 (stereo not given),42*,1,2,4,-20,0,0%
CC(NS(C)(=O)=O)C(c1cccs1)N1CCN(c2ccccc2)CC1 (stereo not given),59*,1,1,4,23,-3,2%

# Compound activity: PubChem BioAssay, National Center for Advancing Translational Sciences (NCATS)
